Data on 17 compounds can be found in PubChem BioAssay (EPA / NIEHS).

For assay [1], the target named is Estrogen receptor (Homo sapiens) (UniProt P03372). The experiment in a line: OT_ER_ERaERa_1440: Odyssey Thera (OT) 24-hour HEK293T Protein-Complementation Assay for Estrogen Receptor-alpha/-alpha Homodimer (AID 2283349; active = hit-call score of the fitted dose curve at least 0.9, where 1 is the maximum;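 note: hits raise fluorescence above DMSO for agonists and antagonists alike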). In a few lines:
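Cells (HEK293T) carrying the fragment-tagged ERα LBD (aa 310-547) pair are treated with chemical for 24 hours. Nuclear and/or cytoplasmic fluorescence is then quantified on a laser scanning cytometer. Activity is scored as signal gain against DMSO.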

For assay [2] the target is unchanged. Briefly: OT_ER_ERaERa_0480: Odyssey Thera (OT) 8-hour HEK293T Protein-Complementation Assay for Estrogen Receptor-alpha/-alpha Homodimer (AID 2283351; active = hit-call score of the fitted dose curve at least 0.9, where 1 is the maximum;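 note: rise in fluorescence from reassembled reporter fragments on ERα LBD homodimer in nucleus or whole cell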). In outline: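 Read-out: fluorescence intensity rise relative to DMSO, nuclear for agonists, nuclear plus cytoplasmic for antagonists. Construct is the ERα LBD (aa 310-547) homodimer fragment-complementation pair, stably expressed in HEK293T; exposure 8 h.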

In assay [3] the target is Peroxisome proliferator-activated receptor gamma (Homo sapiens) (UniProt P37231). Briefly: NVS_NR_hPPARg: NovaScreen (NVS) Nuclear Receptor Binding Assay for human Peroxisome Proliferator-activated Receptor gamma (PPARg) (AID 2283370; active = hit-call score of the fitted dose curve at least 0.9, where 1 is the maximum). In a few lines:
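Fluorescence polarization readout of ligand binding to extracted human PPARg, measured at 2 h. Duplicate single-point screen at 25 uM, then concentration-series retesting; activity defined as signal loss versus DMSO.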

The target in assay [4] is Estrogen receptor (Homo sapiens) (UniProt P03372). The experiment in a line: OT_ERa_GFPERaERE_0480: Odyssey Thera (OT) 8-hour HeLa Transcription Induction Assay for Estrogen Receptor (AID 2283381). In a few lines:
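GFP-ERE reporter, HeLa, 8 h exposure. Readout: fluorescence microscopy, high-content image analysis. Fit direction positive vs DMSO negative control.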

Assay [5] has the same target. Briefly: OT_ERa_GFPERaERE_0120: Odyssey Thera (OT) 2-hour HeLa Transcription Induction Assay for Estrogen Receptor (AID 2283382; active = hit-call score of the fitted dose curve at least 0.9, where 1 is the maximum). In a few lines:
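Fluorescence microscopy read-out: inducible fluorescent protein reporter in HeLa cells, imaged 2 h post-dose. Signal increase over DMSO negative control fitted as single primary endpoint via high content image analysis.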

Read-out in assay [6]: Transforming growth factor beta 1 (TGFb1), TGFB1 (gene 7040)
Briefly: BSK_BE3C_TGFb1: BioMAP Diversity Plus: BE3C Assay for Transforming growth factor beta 1 (TGFb1) Biomarker Activity (AID 2283036;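 note: TGF-b1 protein level measured by ELISA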). The conditions noted are these: primary human bronchial epithelial cells; actives raise or lower the signal. In a few lines: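 Read-out: ELISA for TGF-b1 in primary human bronchial epithelial cultures, 24 h post-dose. Bidirectional curve fitting vs DMSO control; gain or loss of signal both scored.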

Read-out in assay [7]: Transforming growth factor beta 1 (TGFb1), TGFB1 (gene 7040)
Briefly: BSK_KF3CT_TGFb1: BioMAP Diversity Plus: KF3CT Assay for Transforming growth factor beta 1 (TGFb1) Biomarker Activity (AID 2283072). The conditions noted are these: primary human keratinocytes with fibroblasts; actives raise or lower the signal. In outline:
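Read-out: ELISA for TGF-b1 in keratinocyte/foreskin fibroblast human skin co-culture, 24 h after dosing; bidirectional curve fit vs DMSO baseline; gain or loss of signal scored.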

Read-out in assay [8]: Basic fibroblast growth factor (bFGF), FGF2 (gene 2247)
The experiment in a line: BSK_MyoF_bFGF: BioMAP Diversity Plus: MyoF Assay for Basic fibroblast growth factor (bFGF) Biomarker Activity (AID 2284246). The conditions noted are these: primary human lung fibroblasts. In outline:
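Primary human lung fibroblast culture, 24 h compound exposure; ELISA read-out of bFGF. Positive-direction fit vs DMSO baseline. Cytotoxicity: SRB stain (0.1% SRB, 10% TCA fixation, 560 nm) in parallel wells.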

Read-out in assay [9]: Collagen IV, COL4A1 (gene 1282)
Briefly: BSK_MyoF_CollagenIV: BioMAP Diversity Plus: MyoF Assay for Collagen IV Biomarker Activity (AID 2284247). Particulars: primary human lung fibroblasts. In a few lines: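 ELISA read-out of Collagen IV in lung fibroblast cultures, 24 h post-dosing; gain of signal relative to DMSO vehicle baseline defines activity.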

Read-out in assay [10]: Plasminogen activator inhibitor-1 (PAI1), SERPINE1 (gene 5054)
The experiment in a line: BSK_MyoF_PAI1: BioMAP Diversity Plus: MyoF Assay for Plasminogen activator inhibitor-1 (PAI1) Biomarker Activity (AID 2284256).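 For outcome: PAI-1 protein level measured by ELISA in fibroblast cultures; PAI-1 read 24 h after compound addition.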 Particulars: primary human lung fibroblasts. In outline: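 Human lung fibroblasts (MyoF system) were exposed to test chemicals for 24 h, then PAI-1 was quantified by ELISA. Activity was fitted in the positive (signal-gain) direction relative to DMSO vehicle as baseline.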

Read-out in assay [11]: Interleukin-8 (IL8), CXCL8 (gene 3576)
The experiment in a line: BSK_MyoF_IL8: BioMAP Diversity Plus: MyoF Assay for Interleukin-8 (IL8) Biomarker Activity (AID 2284261). The conditions noted are these: primary human lung fibroblasts. In outline:
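IL-8 quantified by ELISA after 24 h compound exposure of primary human lung fibroblasts. SRB staining of parallel cultures flagged cytotoxicity; DMSO served as baseline.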

Read-out in assay [12]: Matrix Metallopeptidase 1 (MMP1), MMP1 (gene 4312)
Briefly: BSK_MyoF_MMP1: BioMAP Diversity Plus: MyoF Assay for Matrix Metallopeptidase 1 (MMP1) Biomarker Activity (AID 2284268). Particulars: primary human lung fibroblasts. In outline:
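Human lung fibroblasts (MyoF system) exposed to chemical for 24 h in 96-well format; MMP1 biomarker quantified by ELISA, with activity fitted in the positive direction relative to DMSO baseline.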

For assay [13], the target named is Aryl hydrocarbon receptor (Homo sapiens) (UniProt P35869). Briefly: ATG_Ahr_CIS: Attagene CIS-FACTORIAL HepG2 Assay for human Aryl Hydrocarbon Receptor (Ahr) (AID 2282930). Particulars: HepG2 AhR cis-factorial reporter transcription; actives raise or lower the signal. In outline:
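Read-out: reporter mRNA quantified by RT-PCR with fluorescent primer extension and capillary electrophoresis. Human HepG2 liver cells carried transfected cis-promoter reporter units and were exposed to chemical for 24 h; gain or loss fitted relative to DMSO.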

In assay [14] the target is Estrogen receptor (Homo sapiens) (UniProt P03372). The experiment in a line: ATG_ERa_TRANS: Attagene TRANS-FACTORIAL HepG2 Assay for human Estrogen Receptor alpha (ERa) (AID 2282970; active = hit-call score of the fitted dose curve at least 0.9, where 1 is the maximum). The conditions noted are these: HepG2 Attagene TRANS ERa GAL4 reporter, mRNA. In a few lines: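 Reporter transcripts were measured 24 h after dosing by RT-PCR with fluorescent primer extension and capillary electrophoresis. The system is transiently transfected HepG2 expressing exogenous NR-Gal4 chimeras driving GAL4-UAS reporters; DMSO is the baseline.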

Assay [15] addresses rat Peripheral-type Benzodiazepine Receptor (PBR), Tspo (gene 24230) (UniProt P16257). Briefly: NVS_MP_rPBR: NovaScreen (NVS) Membrane Protein Assay for rat Peripheral-type Benzodiazepine Receptor (PBR) (AID 2283335; active = hit-call score of the fitted dose curve at least 0.9, where 1 is the maximum). In a few lines:
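Single-concentration duplicate screening at 25 uM preceded concentration-series retesting of actives. Binding of a specific radioligand to rat kidney membrane PBR was read by filtration radiodetection after 1 h, with plate-wise positive and negative controls.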

Assay [16] concerns the target PGR (gene 5241) (UniProt P06401). Briefly: TOX21_PR_BLA_Followup_Antagonist_ratio: Tox21 HEK293 Progesterone Receptor (PR) Antagonism Beta-lactamase Follow-Up Assay, Ratio (AID 2283934; active = hit-call score of the fitted dose curve at least 0.9, where 1 is the maximum). In outline:
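Read-out: blue/green beta-lactamase FRET ratio (cleaved ch2 over uncleaved ch1), fitted relative to DMSO baseline. Cells: PR-UAS-bla HEK293T, GAL4-UAS reporter, stimulated with 1 nM R5020 final; 16 hr compound exposure, 37C.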

The nature of assay [17]: TOX21_PR_BLA_Followup_Agonist_viability: Viability Assessment in the Tox21 HEK293 Progesterone Receptor (PR) Agonism Beta-lactamase Follow-Up Assay (AID 2283935; active = hit-call score of the fitted dose curve at least 0.9, where 1 is the maximum;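 note: signal loss means lower viability so actives are cytotoxic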). In outline:
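Luminescent ATP quantitation (CellTiter-Glo, 30 min, room temperature) in the same wells as the beta-lactamase read, on PR-UAS-bla HEK293T cells exposed to compound for 16 hr at 37C in 2% charcoal-stripped serum.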

Assay [18] can be described thus: TOX21_PR_BLA_Followup_Antagonist_viability: Viability Assessment in the Tox21 HEK293 Progesterone Receptor (PR) Antagonism Beta-lactamase Follow-Up Assay (AID 2283936; active = hit-call score of the fitted dose curve at least 0.9, where 1 is the maximum;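 note: cells exposed to compound with R5020 agonist for 16 h; hits lower the luminescence signal meaning cytotoxicity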). In a few lines:
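PR-UAS-bla HEK293T cells in medium with 2% charcoal-stripped FBS were treated with compounds plus R5020 for 16 hr at 37C. After the beta-lactamase read, CellTiter-Glo was added to the same wells and luminescence read after 30 min at room temperature.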

Assay [19] concerns the target PGR (gene 5241) (UniProt P06401). Briefly: TOX21_PR_LUC_Followup_Antagonist: Tox21 HEK293 Progesterone Receptor (PR) Antagonism Luciferase Follow-Up Assay (AID 2283938; active = hit-call score of the fitted dose curve at least 0.9, where 1 is the maximum;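 note: curve fitted upward as signal gain over DMSO baseline despite antagonist label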). In a few lines: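 Luminescence from ONE-Glo was measured 30 min after reagent addition, following 16 h exposure of HEK293-PR-A-luc cells (3,000/well, plated 5 h earlier) to DMSO-dissolved compounds at 37C; DMSO served as baseline.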

For the next assay, the target named is THRB (gene 7068) (UniProt P10828). Briefly: TOX21_TRB_COA_Antagonist_Followup_ratio: Tox21 Thyroid Hormone Receptor beta Antagonism through Coactivator Recruitment Follow-Up Assay, Ratio (AID 2283967; active = hit-call score of the fitted dose curve at least 0.9, where 1 is the maximum). In outline:
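GST-TRb LBD 5.0 nM + 0.10% BSA, compound added; fluorescein-SRC-2 peptide 200 nM, Tb-anti-GST Ab 2 nM. TR-FRET, ex 340 / em 520:495 ratio. Norm: DMSO 0%, T3 100%.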

Several values for one entry are separate records, joined by “and”; a condition that tells them apart may be missing. Identical values can stand only once. Inconclusive results are not listed. Activity calls are given as the source filed them. Rule for the calls, unless noted: active = hit-call score of the fitted dose curve at least 0.9, where 1 is the maximum; inactive = score below 0.9.

Chain of THRB (gene 7068) (P10828 whole entry, looked up, the tested form may be a part): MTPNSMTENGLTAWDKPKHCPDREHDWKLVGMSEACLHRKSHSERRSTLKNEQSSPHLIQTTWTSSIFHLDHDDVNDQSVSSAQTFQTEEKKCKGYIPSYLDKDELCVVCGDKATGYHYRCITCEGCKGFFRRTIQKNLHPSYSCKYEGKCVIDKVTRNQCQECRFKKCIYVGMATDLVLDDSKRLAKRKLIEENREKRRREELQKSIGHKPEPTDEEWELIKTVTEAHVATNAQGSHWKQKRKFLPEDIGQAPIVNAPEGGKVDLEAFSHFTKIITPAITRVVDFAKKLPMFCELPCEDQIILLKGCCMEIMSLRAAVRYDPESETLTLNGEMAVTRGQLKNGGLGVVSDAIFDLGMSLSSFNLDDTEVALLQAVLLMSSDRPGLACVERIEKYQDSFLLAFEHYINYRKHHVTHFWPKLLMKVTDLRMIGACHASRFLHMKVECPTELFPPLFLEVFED
Chain of Estrogen receptor (Homo sapiens) (P03372 whole entry, looked up, the tested form may be a part): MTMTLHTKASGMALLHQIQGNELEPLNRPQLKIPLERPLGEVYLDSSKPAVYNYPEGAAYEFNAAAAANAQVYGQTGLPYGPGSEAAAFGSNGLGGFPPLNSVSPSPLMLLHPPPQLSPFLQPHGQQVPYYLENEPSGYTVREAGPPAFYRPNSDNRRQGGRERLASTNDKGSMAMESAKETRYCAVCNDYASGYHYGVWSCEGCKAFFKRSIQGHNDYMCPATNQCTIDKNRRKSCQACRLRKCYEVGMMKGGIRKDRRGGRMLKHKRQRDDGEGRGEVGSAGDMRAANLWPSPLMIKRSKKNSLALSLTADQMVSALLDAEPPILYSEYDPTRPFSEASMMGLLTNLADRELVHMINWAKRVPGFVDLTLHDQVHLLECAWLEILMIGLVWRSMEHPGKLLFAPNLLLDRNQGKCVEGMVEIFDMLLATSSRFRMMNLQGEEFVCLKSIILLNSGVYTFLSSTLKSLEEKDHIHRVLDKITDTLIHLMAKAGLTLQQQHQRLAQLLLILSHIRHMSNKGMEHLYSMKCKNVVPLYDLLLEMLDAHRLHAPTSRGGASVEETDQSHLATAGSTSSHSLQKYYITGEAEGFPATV
Chain of PGR (gene 5241) (P06401 whole entry, looked up, the tested form may be a part): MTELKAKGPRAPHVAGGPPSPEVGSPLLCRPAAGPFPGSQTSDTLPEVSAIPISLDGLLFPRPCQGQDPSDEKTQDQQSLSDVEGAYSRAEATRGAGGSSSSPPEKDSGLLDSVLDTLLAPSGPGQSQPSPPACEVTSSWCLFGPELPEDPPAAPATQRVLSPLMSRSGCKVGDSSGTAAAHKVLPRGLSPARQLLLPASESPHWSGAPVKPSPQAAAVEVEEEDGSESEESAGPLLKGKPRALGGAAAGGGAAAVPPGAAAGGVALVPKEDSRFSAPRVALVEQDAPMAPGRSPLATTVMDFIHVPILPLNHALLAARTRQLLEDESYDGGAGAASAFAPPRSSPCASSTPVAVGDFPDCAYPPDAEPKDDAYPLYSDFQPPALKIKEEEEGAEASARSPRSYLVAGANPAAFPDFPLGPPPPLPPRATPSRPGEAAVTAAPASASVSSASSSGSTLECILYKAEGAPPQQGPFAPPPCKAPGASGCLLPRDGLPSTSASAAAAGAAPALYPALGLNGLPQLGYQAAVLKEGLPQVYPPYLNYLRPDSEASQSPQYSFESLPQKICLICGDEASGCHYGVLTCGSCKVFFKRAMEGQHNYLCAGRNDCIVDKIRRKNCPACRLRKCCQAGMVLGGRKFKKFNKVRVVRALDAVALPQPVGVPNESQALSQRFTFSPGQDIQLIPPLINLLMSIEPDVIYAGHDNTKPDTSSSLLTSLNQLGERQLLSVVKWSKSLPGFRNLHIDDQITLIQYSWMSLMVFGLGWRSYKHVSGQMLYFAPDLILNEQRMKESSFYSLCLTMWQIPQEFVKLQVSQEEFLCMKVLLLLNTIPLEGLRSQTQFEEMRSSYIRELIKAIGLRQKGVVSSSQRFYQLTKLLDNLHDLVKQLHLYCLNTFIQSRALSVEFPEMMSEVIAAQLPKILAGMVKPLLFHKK
Chain of Aryl hydrocarbon receptor (Homo sapiens) (P35869 whole entry, looked up): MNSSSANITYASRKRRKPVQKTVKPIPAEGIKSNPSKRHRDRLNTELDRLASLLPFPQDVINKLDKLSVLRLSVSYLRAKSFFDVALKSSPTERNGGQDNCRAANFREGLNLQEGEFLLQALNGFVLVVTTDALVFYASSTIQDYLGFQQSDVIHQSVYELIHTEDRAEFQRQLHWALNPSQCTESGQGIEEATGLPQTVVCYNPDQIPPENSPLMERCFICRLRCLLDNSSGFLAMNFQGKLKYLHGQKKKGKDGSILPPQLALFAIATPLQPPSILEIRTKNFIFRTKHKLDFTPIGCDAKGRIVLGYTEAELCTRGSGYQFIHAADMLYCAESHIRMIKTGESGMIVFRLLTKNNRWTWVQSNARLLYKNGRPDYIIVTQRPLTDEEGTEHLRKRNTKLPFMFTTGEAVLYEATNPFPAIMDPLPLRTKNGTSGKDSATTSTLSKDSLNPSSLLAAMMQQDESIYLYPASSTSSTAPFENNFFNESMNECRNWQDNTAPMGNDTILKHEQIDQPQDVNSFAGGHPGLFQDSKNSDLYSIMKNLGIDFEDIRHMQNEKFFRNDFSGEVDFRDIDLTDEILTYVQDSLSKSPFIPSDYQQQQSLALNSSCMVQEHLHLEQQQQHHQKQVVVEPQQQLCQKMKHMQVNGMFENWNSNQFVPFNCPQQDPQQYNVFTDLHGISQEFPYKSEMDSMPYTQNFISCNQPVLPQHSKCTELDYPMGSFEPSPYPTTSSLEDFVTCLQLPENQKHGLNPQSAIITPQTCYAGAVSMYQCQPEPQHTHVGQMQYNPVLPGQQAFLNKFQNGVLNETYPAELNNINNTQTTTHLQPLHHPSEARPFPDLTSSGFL
Chain of rat Peripheral-type Benzodiazepine Receptor (PBR), Tspo (gene 24230) (P16257 whole entry, looked up): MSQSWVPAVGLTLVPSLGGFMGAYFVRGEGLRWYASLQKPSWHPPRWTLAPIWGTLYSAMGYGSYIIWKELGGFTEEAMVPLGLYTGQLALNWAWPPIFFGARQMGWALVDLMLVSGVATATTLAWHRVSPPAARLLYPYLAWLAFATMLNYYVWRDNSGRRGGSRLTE
Chain of Peroxisome proliferator-activated receptor gamma (Homo sapiens) (P37231 whole entry, looked up): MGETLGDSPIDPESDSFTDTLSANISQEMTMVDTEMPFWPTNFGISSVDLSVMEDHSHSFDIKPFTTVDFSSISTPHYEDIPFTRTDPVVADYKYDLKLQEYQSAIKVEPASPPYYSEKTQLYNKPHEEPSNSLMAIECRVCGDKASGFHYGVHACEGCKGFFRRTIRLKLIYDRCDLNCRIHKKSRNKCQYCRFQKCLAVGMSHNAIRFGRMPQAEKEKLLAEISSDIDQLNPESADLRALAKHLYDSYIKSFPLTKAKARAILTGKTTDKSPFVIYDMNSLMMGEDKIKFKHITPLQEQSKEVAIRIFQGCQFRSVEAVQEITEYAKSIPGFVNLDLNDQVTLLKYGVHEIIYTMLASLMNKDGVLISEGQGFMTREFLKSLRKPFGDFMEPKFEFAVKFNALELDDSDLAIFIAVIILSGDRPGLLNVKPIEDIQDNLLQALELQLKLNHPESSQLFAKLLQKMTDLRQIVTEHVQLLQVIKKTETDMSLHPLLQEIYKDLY

Consider `CCOC(=O)c1ccccc1`, for which the result in assay [1], in assay [2], in [3], in assay [4] and in [5] was inactive.
As to `Oc1cccc2ccccc12`, the outcome in assay [6], in assay [7], in assay [8], in assay [9] and in assay [10] was inactive. The AC50 is 6.06 µM (active) in assay [11] and 12.1 µM (active) in assay [12].
As for `OC(C(F)(F)F)(C(F)(F)F)C(O)(C(F)(F)F)C(F)(F)F`, the outcome in assay [8] and in [11] was inactive. Besides, the AC50 in assay [9] was 13.6 µM (active) and 13.9 µM (active); in [10] it was 53.5 µM (active); in [12], 48.4 µM (active) and 47.9 µM (active).
Take `Oc1ccc(Oc2ccccc2)cc1`: the compound was classed as inactive in [13]. Further, the AC50 in assay [14] is 1.44 µM (active).
Take `COc1ccc2ccccc2c1`: the outcome in assay [13] and in [14] was inactive.
As for `CCO[Si](CCCN)(OCC)OCC`, the call in [1], in [2], in assay [4] and in [5] was inactive.
For the compound `CCCc1c(OCCCCc2nn[nH]n2)ccc(C(C)=O)c1O`, the result in assay [14] was inactive.
With `O=C(C1CCCCC1)N1CC(=O)N2CCc3ccccc3C2C1` (stereo not drawn), the half-maximal activity concentration (AC50) in [13] is 27.8 µM (active).
On to `CC[N+](CC)(CC(=O)Nc1c(C)cccc1C)Cc1ccccc1`, for which the outcome in [6], in assay [7], in [15], in assay [3], in assay [8] and in assay [9] was inactive. Also, the result in assay [10], in assay [11] and in assay [12] was inactive.
`CC(=[OH+])/C=C(/C)[O-].CC(=[OH+])/C=C(/C)[O-].CC(=[OH+])/C=C(/C)[O-].[Al]`: in assay [15], the half-maximal activity concentration (AC50) was 7.03 µM (active).
In the case of `CC[N+](CC)(CC(=O)Nc1c(C)cccc1C)Cc1ccccc1` (tested in a mixture with another compound), the AC50 in assay [15] was 3.68 µM (active).
Turning to `Oc1ccc2c(c1)Cc1ccccc1-2`, the AC50 in the assay with PGR (gene 5241) [16] was 29.4 µM (active); with PGR (gene 5241) [19], 38.1 µM (active). Also, the outcome in [17] and in assay [18] was inactive.
For the compound `CC(O)(c1ccc(Cl)cc1)c1ccc(Cl)cc1`, the AC50 in the assay with PGR (gene 5241) [16] is 46.1 µM (active); with PGR (gene 5241) [19] it was 61.6 µM (active). In addition, the outcome in assay [17] and in assay [18] was inactive.
Take `O=[Se](O)O`: the AC50 with THRB (gene 7068) was 31.7 µM (active).
As to `O=C(CCCCCCC(=O)Nc1ccccc1)NO`, the outcome with THRB (gene 7068) was inactive.
As to `CO[C@H]1C[C@@H]2CC[C@@H](C)[C@@](O)(O2)C(=O)C(=O)N2CCCC[C@H]2C(=O)O[C@H]([C@H](C)C[C@@H]2CC[C@@H](O)[C@H](OC)C2)CC(=O)[C@H](C)/C=C(\C)[C@@H](O)[C@@H](OC)C(=O)[C@H](C)C[C@H](C)\C=C/C=C/C=C/1C`, the outcome in the assay with THRB (gene 7068) was inactive.
`CC(COc1ccccc1)N(CCCl)Cc1ccccc1` (stereo not drawn): the AC50 with PGR (gene 5241) [16] is 31.6 µM (active). Further, the compound was called inactive (in assay [17]; in assay [18]; in the assay with PGR (gene 5241) [19]).
